D1 potentiator: human D1 dopamine receptor positive modulation. P21728. HEK293 TREx D1 cells, calcium flux, dopamine EC20 potentiation. potentiation, % at 10 µM. 360,000 compounds, 0.036% hits. AID 504651; in the data active = potentiation above about 30%; note: 0% is about no effect
Target sequence (P21728 whole entry, looked up): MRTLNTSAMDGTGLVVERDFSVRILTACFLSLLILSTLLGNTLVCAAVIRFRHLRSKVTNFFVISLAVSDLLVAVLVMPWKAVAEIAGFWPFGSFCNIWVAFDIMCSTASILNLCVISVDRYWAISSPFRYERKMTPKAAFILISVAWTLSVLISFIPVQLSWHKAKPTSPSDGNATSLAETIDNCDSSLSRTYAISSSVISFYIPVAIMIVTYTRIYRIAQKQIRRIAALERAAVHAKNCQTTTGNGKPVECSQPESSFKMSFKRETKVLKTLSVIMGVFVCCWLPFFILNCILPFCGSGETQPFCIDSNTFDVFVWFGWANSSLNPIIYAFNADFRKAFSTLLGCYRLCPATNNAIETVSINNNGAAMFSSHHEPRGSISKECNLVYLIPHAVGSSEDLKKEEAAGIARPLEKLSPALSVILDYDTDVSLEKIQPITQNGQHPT
TRHR ag: activates the human TRH receptor; AID 493084; P34981; TRHR cells, calcium flux fluo-8, FDSS agonist mode; activation, % at 2 µM; 360,000 compounds, 0.18% hits; note: 0% is about no effect
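Fluo-8-loaded TRHR cells; 10 s baseline, compound added, kinetic Ca2+ fluorescence read 1/s, agonist mode.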
D1 agonist: agonists of human D1 dopamine receptor | 360,000 compounds, 1% hits | P21728 | activation, % at 2 µM | HEK293 T-REx D1 cells, calcium flux, agonist mode; note: 0% is about no effect
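Inducible HEK293 T-REx D1 cells, force-coupled to calcium signalling, were plated at 4000 cells/well with tetracycline and held overnight at 30 C. After no-wash calcium dye loading, compound-evoked calcium rise over 180 s flagged agonists.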
TRHR enhancer: TRH receptor (human) allosteric enhancement. P34981. TRHR cells, fluo-8 calcium fluorescence, EC20 TRH enhancement. enhancement, % at 2 µM. 360,000 compounds, 0.66% hits. AID 493056; in the data active = enhancement above about 30%; note: 0% is about no effect
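Enhancer read-out: after compound pinning and an initial kinetic agonist-mode read, an EC20 of TRH (10 nM final) was injected and fluo-8 calcium signal (Ex 480/Em 530) followed at 1 s/cycle for 100 cycles in TRHR-expressing cells.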
D1 antag: blocks dopamine activation of the human D1 receptor; activity change, negative = inhibition, % at 10 µM; 360,000 compounds, 3.2% hits; HEK293 TREx D1 cells, calcium flux, dopamine EC80; active compounds read low; in the data active = activity change below about -30%; note: % is set by controls: 0 for no effect and ±100 for the full control effect
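After overnight tetracycline induction at 30 C, force-coupled D1 HEK293 cells took up a no-wash calcium dye at room temperature. Compounds were added and monitored 180 s, and the response to EC80 dopamine was then recorded.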
* marks the source's active call; other numbers are inactive results; ! = not active in a repeat. Only some compounds are listed: those with a hit (about 4.7% of all), similar ones and a draw of the others. Cut-off read from the data, not from the text of the source, unless noted: active = activation above about 30%; inactive = the rest.

`Cc1cccc2c1-c1sc(C(=O)NCCCN3CCCC(C)C3)cc1CO2` (stereo not drawn) gave D1 potentiator -19, TRHR ag 1, D1 agonist 19, TRHR enhancer 0 and D1 antag -51*.
N#CC1=C2SCN(C3CCCCC3)CN2C(=O)CC1c1ccc(F)cc1 (stereo not drawn) was read as D1 potentiator 1, TRHR ag 1, D1 agonist 5, TRHR enhancer 0 and D1 antag -14.
Cc1ccc(-c2c(C(=O)N/N=C/c3ccc(OC(C)C)cc3)nnn2-c2nonc2N)cc1 was read as D1 potentiator 26, TRHR ag 4, D1 agonist 55*, TRHR enhancer 33* and D1 antag 55.
`O=C(Nc1ccc(S(=O)(=O)NCc2ccccc2)cc1)c1ccccc1[N+](=O)[O-]` gave D1 potentiator -7, TRHR ag 2, D1 agonist 16, TRHR enhancer 1 and D1 antag -72*.
For O=C(NNC(=O)c1cccc(Br)c1)Nc1ccc(Cl)cc1 the results were D1 potentiator -6, TRHR ag 0, D1 agonist 1, TRHR enhancer -6 and D1 antag -37*.
`O=C(c1ccccc1)N1N=C(c2ccccc2)CC1c1ccccc1O` (stereo not drawn) gave D1 potentiator -5, TRHR ag -1, D1 agonist 3, TRHR enhancer 7 and D1 antag 31.
Screening CNC(=O)c1ccccc1NC(=O)c1c(O)c2c([nH]c1=O)CCCC2 returned D1 potentiator -6, TRHR ag -1, D1 agonist 1, TRHR enhancer 1 and D1 antag 15.
For O=C(CN1C(=O)COc2ccc(S(=O)(=O)N3CCCC3)cc21)N1CCN(c2ccc(F)cc2)CC1 the results were D1 potentiator 3, TRHR ag 0, D1 agonist 0, TRHR enhancer -4 and D1 antag 2.
Screening COc1ccc(C(CCNCc2ccc(OC(C)C)cc2)c2ccccc2OC)cc1 (stereo not drawn) returned D1 potentiator 3, TRHR ag 1, D1 agonist 59*, TRHR enhancer 5 and D1 antag 10.
O=C(Nc1ccc(F)c(Cl)c1)c1ccc2c(=O)n3c(nc2c1)CCCCC3 was read as D1 potentiator -5, TRHR ag 1, D1 agonist 16, TRHR enhancer 3 and D1 antag -58*.
`COc1cc(/C=C2\SC(=S)N(CC(=O)NC(C)(C)C)C2=O)cc(OC)c1OC` gave D1 potentiator -10, TRHR ag 2, D1 agonist 11, TRHR enhancer -3 and D1 antag -61*.
Screening Cc1ccc(NC(=S)NCC2CCN(C(C)c3ccccc3)C2)cc1C (stereo not drawn) returned D1 potentiator -6, TRHR ag 0, D1 agonist 10, TRHR enhancer 4 and D1 antag -63*.
Cc1ccccc1CNC(=O)c1ccccc1N(C)S(=O)(=O)c1ccccc1 was read as D1 potentiator -5, TRHR ag 0, D1 agonist 2, TRHR enhancer 1 and D1 antag 6.
Screening COc1ccccc1N1CCN(Cc2cccc(OC)c2OC)CC1 returned D1 potentiator -8, TRHR ag 0, D1 agonist 8, TRHR enhancer -1 and D1 antag -42*.
Screening Cc1ccc2nc(CCc3nc4ccc(C)cc4o3)oc2c1 returned D1 potentiator -1, TRHR ag 0, D1 agonist 6, TRHR enhancer -1 and D1 antag 4.
`Cc1c(C)n(Cc2ccc(F)cc2)c2ccc(C(=O)N3CCN(c4ccc(Cl)cc4)CC3)cc12` gave D1 potentiator -3, TRHR ag 0, D1 agonist 4, TRHR enhancer 0 and D1 antag -10.
CCOC(=O)C1(CC2CC2)CCN(Cc2cn[nH]c2-c2ccccc2)CC1 was read as D1 potentiator -4, TRHR ag 2, D1 agonist 3, TRHR enhancer -7 and D1 antag 7.
`CCO[C@@H]1OC(C(=O)N2CCN(Cc3ccccc3)CC2)=C[C@H](C2CC2)[C@H]1CCCO` gave D1 potentiator 4, TRHR ag 0, D1 agonist -6, TRHR enhancer 1 and D1 antag 6.
Screening c1ccc(-c2ccccc2OCCCCN2CCCCC2)cc1 returned D1 potentiator -6, TRHR ag -1, D1 agonist 9, TRHR enhancer -1 and D1 antag -8.
COc1ccc(NC(=O)Nc2cccc(C)n2)c(OC)c1 was read as D1 potentiator -4, TRHR ag -1, D1 agonist 1, TRHR enhancer 33*! and D1 antag -16.
`COP(=O)(OC)c1nc(-c2ccc([N+](=O)[O-])cc2)oc1N1CCCCC1` gave D1 potentiator -6, TRHR ag 12, D1 agonist 49*, TRHR enhancer 1 and D1 antag -3.
For O=C(Nc1cc(-c2nc3ccccc3o2)ccc1Cl)c1ccc(Br)o1 the results were D1 potentiator 2, TRHR ag 0, D1 agonist 1, TRHR enhancer -5 and D1 antag 4.
COc1ccc(CNC(=S)Nc2ccc(Br)cc2)cc1 was read as D1 potentiator -7, TRHR ag 2, D1 agonist 37*, TRHR enhancer -2 and D1 antag -5.
Screening CC(=O)c1cccc(CN2CCCC(C(=O)c3ccc4c(c3)OCO4)C2)c1 (stereo not drawn) returned D1 potentiator -3, TRHR ag -1, D1 agonist 7, TRHR enhancer -4 and D1 antag -13.
For O=C(COC(=O)/C=C/c1ccccc1Cl)NC(=O)NCc1ccccc1 the results were D1 potentiator 8, TRHR ag 1, D1 agonist 32*, TRHR enhancer -2 and D1 antag -11.
`Cc1cccc(N2C(=O)C(O)=C(C(=O)c3cccs3)C2c2ccc(C(C)C)cc2)n1` (stereo not drawn) gave D1 potentiator 3, TRHR ag 2, D1 agonist 1, TRHR enhancer -4 and D1 antag 1.
For Cc1ccc(SCc2c(C(=O)N/N=C/c3ccoc3)nnn2-c2nonc2N)cc1 the results were D1 potentiator -18, TRHR ag 0, D1 agonist 3, TRHR enhancer -10 and D1 antag -45*.
For CC(=O)Nc1cccc(C(=O)OCc2ccc(C(=O)Oc3ccc(Cl)cc3)cc2)c1 the results were D1 potentiator -7, TRHR ag 3, D1 agonist 9, TRHR enhancer 3 and D1 antag -32*.
`CC(C)N1C(=O)S/C(=C\c2ccc(-c3ccc(Cl)c(C(=O)O)c3)o2)C1=O` gave D1 potentiator -4, TRHR ag -2, D1 agonist 2, TRHR enhancer 5 and D1 antag 5.
`COC(=O)CSc1nc2sc3c(c2c(=O)n1-c1ccc(OC)cc1)CCN(C)C3` gave D1 potentiator 2, TRHR ag 2, D1 agonist 2, TRHR enhancer 33* and D1 antag 3.

Screening results from PubChem.
